The target of experiment [1] is Cytochrome P450 1A2 (Homo sapiens) (UniProt P05177). Kind of experiment: p450-cyp1a2 (AID 410; calls by dose curve; also: potency is read from the fitted curve at half-maximal effect). An outline of the steps:
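20nM CYP1A2 with 100uM Luciferin-ME (at Km) in 100mM KPO4; compound preincubated 10 min, NADPH regeneration added, 60 min at room temperature. Luciferin quantified by luminescence after detection reagent; normalized to 57 uM furafylline.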

Experiment [2] has as its target Mitogen-activated protein kinase 10 (Mus musculus) (UniProt Q61831). Description: JNK3 AlphaScreen Assay (AID 530; active = well fitted curve in either direction with a large enough effect, not every such curve was filed as active;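 also: kinase came from lysate of stimulated human HepG2 cells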; also: potency is read from the fitted curve at half-maximal effect). The procedure, abridged:
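Compound titrations were preincubated 15 minutes at room temperature with substrate, antibody and pre-activated JNK3-containing HepG2 lysate. Reactions were started with 10 uM ATP and stopped with EDTA-containing bead buffer for AlphaScreen detection.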

Experiment [3] concerns the target Cytochrome P450 3A4 (Homo sapiens) (UniProt P08684). Description: qHTS Assay for Inhibitors and Substrates of Cytochrome P450 3A4 (AID 884). Also: nearly all actives have a fitted effect of over 50% in size. Also: potency is read from the fitted curve at half-maximal effect. The procedure, abridged:
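20 nM human CYP3A4 with 25 uM Luciferin-PPXE (at KM) in 200 mM KPO4, preincubated 10 min with compound; NADPH regeneration started a 60 min RT reaction. Luciferin detected by luminescence, normalized to 57 uM ketoconazole as full inhibition.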

For experiment [4] the target is unchanged. Description: qHTS Assay for Activators of Cytochrome P450 3A4 (AID 885). Also: nearly all actives have a fitted effect of over 65% in size. An outline of the steps: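 Steps: enzyme/substrate mix dispensed; compound added, 10 min RT; NADPH regeneration solution added, 60 min RT; luciferin detection buffer stops reaction; 20 min later luminescence measured.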
Experiment [5] is described as follows: Cell Viability - MRC5 (AID 434; calls by dose curve;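 also: potency is read from the fitted curve at half-maximal effect; cells exposed to compound for 40 hours at 37 °C; potency reflects cytotoxicity seen as loss of intracellular ATP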). The following applies: MRC5 lung fibroblast viability, qHTS. The procedure, abridged:
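qHTS cytotoxicity in human lung fibroblast MRC5 cells; 40 hr treatment, 37 °C; cellular ATP by luciferase luminescence; DMSO = 0%, 100 uM tamoxifen = 100% inhibition; Hill-fit AC50.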

Experiment [6] is described as follows: Cell Viability - SK-N-SH (AID 435; calls by dose curve; also: potency is read from the fitted curve at half-maximal effect). The following applies: SK-N-SH neuroblastoma cell viability qHTS. An outline of the steps:
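qHTS cytotoxicity: CellTiter-Glo ATP luminescence after 40 h compound exposure of human neuroblastoma SK-N-SH cells at 37 °C. AC50 derived by Hill-equation fitting, with DMSO as basal and 100 uM tamoxifen as full inhibition.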

Experiment [7] can be described thus: Cellular Toxicity (caspase-3) HepG2 (AID 654). Also: potency is read from the fitted curve at half-maximal effect.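 As to caspase-3 activation: cells exposed to compound for 16 hours before reading; 0% = DMSO alone and 100% = caspase signal from 100 µM tamoxifen.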 An outline of the steps:
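HepG2 cells (1500/well) were treated 16 h at 37 °C in complete medium, then caspase 3/7 activity was read by Caspase-Glo luminescence. Data were normalized to DMSO and 100 uM tamoxifen; AC50 came from Hill-equation fits of qHTS concentration-response.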

Experiment [8] can be described thus: Cellular Toxicity (caspase-3) HUV-EC-C (AID 656). Also: potency is read from the fitted curve at half-maximal effect. An outline of the steps: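 Luminescent Caspase-Glo 3/7 readout after 16 h, 37 °C compound exposure of HUV-EC-C endothelial cells, 1000 per well, complete medium. AC50 derived by Hill fitting, with DMSO as baseline and 100 uM tamoxifen as full activation.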
Experiment [9] can be described thus: Cellular Toxicity (caspase-3) Mesangial (AID 660).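 Also: cells exposed to compound for 16 h before the caspase read.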 The following applies: mesangial cells, normalized: DMSO 0%, 100 µM tamoxifen 100%; at 91.7 µM (top of the series). The procedure, abridged: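 Human renal glomerular mesangial cells, 1000/well, 5 h at 37 C before 16 h compound treatment. Caspase-Glo 3/7 luminescence after 20 min; normalized to DMSO and 100 uM tamoxifen, AC50 from Hill fit.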

Experiment [10] can be described thus: Cellular Toxicity (caspase-3) H-4-II-E (AID 663). Also: potency is read from the fitted curve at half-maximal effect.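 As to caspase-3 activation: cells exposed to compound for 16 hr before readout.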 The conditions noted are these: H-4-II-E rat hepatoma; Potency: caspase-3 activation; caspase-3 activation: at 92.2 µM (top of the series), scaled: DMSO 0%, 100 µM tamoxifen 100%. The procedure, abridged: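 Apoptosis induction is scored as increased luminescence from caspase 3/7 substrate cleavage in rat hepatoma H-4-II-E cells exposed to compound for 16 hr. Activity is scaled between DMSO and 100 uM tamoxifen.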

Experiment [11] can be described thus: Cellular Toxicity (caspase-3) Hek293 (AID 664).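 Also: cells exposed to compound for 16 h at 37 °C before readout.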 The following applies: HEK293 caspase-3 activation, DMSO = 0%, 100 µM tamoxifen = 100%; at 92.2 µM (top of the series). The procedure, abridged:
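HEK293 cells in complete medium treated 16 h at 37 °C, then Caspase-Glo 3/7 luminescence read after 20 min at room temperature. Normalized to DMSO and 100 uM tamoxifen; AC50 from Hill fit of concentration-response.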

The nature of experiment [12]: Cellular Toxicity (caspase-3) N2a (AID 665).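 Also: compound exposure lasted 16 h at 37 °C before readout.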 The conditions noted are these: Potency: caspase-3 activation. The procedure, abridged: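 Mouse N2a neuroblastoma cells, 1500 per well, treated 16 h at 37 °C in complete medium; caspase-3/7 activity by Caspase-Glo luminescence after 1 h. Normalized to DMSO and 10 uM staurosporine; AC50 from Hill fits.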
A short description of experiment [13]: MultiTox-Fluor Cytotoxicity Assay - LYMP1-002 - Live Cells (AID 955). Also: potency is read from the fitted curve at half-maximal effect. The procedure, abridged:
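Human lymphoblastoid LYMP1-002 cells, 2500/well, treated 16 h at 37 C in complete medium. Live-cell protease activity via GF-AFC fluorescence (Ex/Em 405/510) after 60 min reagent incubation; AC50 from Hill fits.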

A short description of experiment [14]: Cell Viability - LYMP2-003 (AID 965).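 Also: cells exposed to compounds for 24 h before reading; nearly all actives have a fitted effect of over 50% in size.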 Also: potency is read from the fitted curve at half-maximal effect. The procedure, abridged:
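CellTiter-Glo luminescence quantified ATP loss after 24 h compound treatment of LYMP2-003 lymphoblastoid cells at 37 C. Titration series were fitted with the standard Hill equation to give AC50.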

The target in experiment [15] is Peroxisome proliferator-activated receptor alpha (Homo sapiens) (UniProt Q07869). Description: qHTS assay for small molecule agonists of the peroxisome proliferator-activated receptor alpha (PPARalpha) signaling pathway (AID 651778). Also: potency is read from the fitted curve at half-maximal effect. As to max response: % of control where 0% means no effect. The following applies: PathHunter PPARalpha complementation, chemiluminescence, 6 h; max response: active compounds read high. An outline of the steps: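 Chemiluminescence from complemented enzyme reported PPARalpha activation in cells after 6 hr of compound treatment at 37 C. The detection reagent was incubated for 60 min at room temperature, and compounds were scored as agonists.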

Experiment [16] can be described thus: qHTS assay for cell viability of HEK293 cells (AID 743288). Also: nearly all actives have a fitted effect of over 50% in size. Also: potency is read from the fitted curve at half-maximal effect. As to max response: % is scaled to controls: 0 for no effect and ±100 for the full control effect. The following applies: ATP luminescence (CellTiter-Glo), 18 h; max response: active compounds read low. An outline of the steps:
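Total intracellular ATP, measured with a luciferase-coupled reagent, indicates the number of viable HEK293 cells. Exposure to test chemicals lasts 18 h at 37 C in 1,536-well format at 2,000 cells/well.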

We go through eleven compounds from PubChem BioAssay (NCATS).

SMILES strings stand for the structures. “And” between values parts separate entries of the source, which are not always exact repeats. Identical values can stand only once. A number with no mark means an inactive call. Inconclusive results are not listed. The source made the active and inactive calls. Unless noted, calls follow the shape of the dose curve; as a rule, active = well fitted curve in the direction sought with a large enough effect; inconclusive = small, poorly fitted or top-dose-only effect, or another doubt; inactive = no such curve, though single readings can be large; an effect the other way counts as inactive or inconclusive. Where only a bound is given, the exact number is not on record here.

Chain of Peroxisome proliferator-activated receptor alpha (Homo sapiens) (Q07869 whole entry, looked up): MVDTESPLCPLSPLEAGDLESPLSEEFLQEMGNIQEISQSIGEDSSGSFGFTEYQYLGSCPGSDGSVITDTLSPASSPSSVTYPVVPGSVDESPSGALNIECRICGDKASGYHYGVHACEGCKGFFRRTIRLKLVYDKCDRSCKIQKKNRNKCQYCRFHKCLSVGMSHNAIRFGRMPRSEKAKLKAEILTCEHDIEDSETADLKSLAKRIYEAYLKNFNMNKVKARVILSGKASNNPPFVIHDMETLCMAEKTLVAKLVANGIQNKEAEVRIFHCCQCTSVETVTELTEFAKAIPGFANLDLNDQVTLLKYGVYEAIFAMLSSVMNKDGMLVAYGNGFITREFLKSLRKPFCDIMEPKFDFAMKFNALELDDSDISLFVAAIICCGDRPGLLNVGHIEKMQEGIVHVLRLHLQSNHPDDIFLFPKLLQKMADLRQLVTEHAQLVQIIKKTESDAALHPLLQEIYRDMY
Chain of Cytochrome P450 3A4 (Homo sapiens) (P08684 whole entry, looked up): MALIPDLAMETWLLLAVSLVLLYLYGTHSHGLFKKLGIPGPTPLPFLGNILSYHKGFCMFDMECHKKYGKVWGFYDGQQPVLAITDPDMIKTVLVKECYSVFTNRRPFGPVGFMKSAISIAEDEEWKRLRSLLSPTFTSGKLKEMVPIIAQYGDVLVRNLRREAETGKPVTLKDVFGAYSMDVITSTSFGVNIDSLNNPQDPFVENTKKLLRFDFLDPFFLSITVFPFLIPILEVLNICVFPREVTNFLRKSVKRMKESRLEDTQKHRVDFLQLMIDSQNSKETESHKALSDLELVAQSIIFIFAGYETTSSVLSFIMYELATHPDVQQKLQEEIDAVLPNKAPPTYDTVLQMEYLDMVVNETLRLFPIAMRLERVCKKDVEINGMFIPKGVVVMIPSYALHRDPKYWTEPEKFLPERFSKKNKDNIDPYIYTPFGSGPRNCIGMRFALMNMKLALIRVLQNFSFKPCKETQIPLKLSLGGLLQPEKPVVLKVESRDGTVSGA
Chain of Cytochrome P450 1A2 (Homo sapiens) (P05177 whole entry, looked up): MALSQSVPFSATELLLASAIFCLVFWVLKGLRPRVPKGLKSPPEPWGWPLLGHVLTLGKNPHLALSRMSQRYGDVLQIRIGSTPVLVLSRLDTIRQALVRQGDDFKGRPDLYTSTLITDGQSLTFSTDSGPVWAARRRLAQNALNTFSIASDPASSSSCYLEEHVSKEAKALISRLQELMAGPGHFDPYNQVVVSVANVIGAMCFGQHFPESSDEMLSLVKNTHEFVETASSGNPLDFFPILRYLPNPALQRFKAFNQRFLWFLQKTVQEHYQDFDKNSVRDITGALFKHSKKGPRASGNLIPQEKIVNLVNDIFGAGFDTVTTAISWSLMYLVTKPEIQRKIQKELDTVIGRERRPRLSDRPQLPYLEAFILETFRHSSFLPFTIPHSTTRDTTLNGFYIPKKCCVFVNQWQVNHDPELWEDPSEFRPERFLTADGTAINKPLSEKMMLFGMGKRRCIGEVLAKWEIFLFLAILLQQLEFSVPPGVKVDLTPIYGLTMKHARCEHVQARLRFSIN

As to `COC(=O)c1ccc(C23CC2(C(NP(=O)(c2ccccc2)c2ccccc2)c2ccccc2)C3)cc1` (stereo not drawn), the Potency is 15.8 µM (active) in [1] and 3.16 µM (active) in experiment [3]. In addition, the Potency entry in experiment [2] and in experiment [4] was “inactive” throughout.

With `CCCCc1c2ccccc2nc2[nH]c3ccccc3c12`, the Potency in [1] was 0.2 µM (active). Further, the Potency result in [2] and in experiment [4] was “inactive” in each case.

Consider `CCCC[C@@H]1C[C@H]1C(NC(=O)Cc1ccccc1)c1ccc(-c2ccccc2)cc1` (stereo partly drawn), for which the Potency result in experiment [1], in experiment [2] and in experiment [4] was “inactive” throughout.

For the compound `CC(C)c1cccc2nc3c(c(C(C)(C)C)c12)Cn1c-3cccc1=O`, the Potency in experiment [1] was 12.6 µM (active). Moreover, the Potency entry in [2] and in [4] was “inactive” each time.

As for `CCC(C)Nc1ccc(NC(C)CC)cc1` (stereo not drawn), the Potency was 20.7 µM (active) in experiment [5]; 8.73 µM (active) in experiment [6]; 15.8 µM (active) in experiment [3]; 10 µM (active) in experiment [13]; 10 µM (active) in experiment [14]; 28.2 µM (active) in [16]. For the same compound, the Potency entry in [7], in [8], in experiment [12] and in experiment [4] was “inactive” throughout. Moreover, the caspase-3 activation is -4.04% in [9], -5.35% in experiment [10] and -12.1% in experiment [11]. For the same compound, in experiment [15], the max response is -4.78% and -5%.

For the compound `Cc1cc(O)c(C(C)(C)C)cc1Sc1cc(C(C)(C)C)c(O)cc1C`, the Potency in [5] was 40.2 µM (active); in experiment [6], 23 µM (active); in [7] it was 63.1 µM (active); in experiment [8], 50.1 µM (active); in experiment [10], 31.6 µM (active); in experiment [13] it was 25.1 µM (active). Besides, the Potency was 31.6 µM (active) in [14]; 11.2 µM (active) and 4.47 µM (active) in experiment [15]; 70.8 µM (active) and 50.1 µM (active) in [16]. The Potency entry in [2], in experiment [12] and in experiment [4] was “inactive” each time. The caspase-3 activation in [9] is 140% (active); in experiment [11], 230% (active).

For the compound `CCCCCC/C(C=O)=C\c1ccccc1`, the Potency in experiment [5] and in experiment [6] was > 92 µM in each case. Further, the Potency entry in experiment [2], in experiment [7], in [8], in experiment [12], in experiment [3] and in experiment [13] was “inactive” throughout. In experiment [14], the Potency entry was “inactive”. In addition, the caspase-3 activation was 1.26% in experiment [9], 0.146% in experiment [10] and 2.43% in experiment [11]. Also, the figures for the max response in experiment [15] and in [16] were -1.11% and -1.93%, respectively.

Turning to `CO[C@H]1/C=C/O[C@@]2(C)Oc3c(C)c(O)c4c(O)c(c5c(c4c3C2=O)NC2(CCN(CC(C)C)CC2)N=5)=NC(=O)/C(C)=C\C=C\[C@H](C)[C@H](O)[C@@H](C)[C@@H](O)[C@@H](C)[C@H](OC(C)=O)[C@@H]1C`, the Potency in experiment [5] and in [6] was > 92 µM throughout. Also, the Potency result in experiment [7], in experiment [8], in experiment [12], in experiment [4], in experiment [13] and in experiment [14] was “inactive” in each case. Besides, the caspase-3 activation was 0.833% in experiment [9], 2.28% in experiment [10] and -2.49% in experiment [11]. For the same compound, the max response is -2.63% in [15] and -15.3% in experiment [16].

Consider `O=C(OCC(COC(=O)c1ccccc1)(COC(=O)c1ccccc1)COC(=O)c1ccccc1)c1ccccc1`, for which the Potency in [5] and in experiment [6] was > 92 µM in each case. For the same compound, the Potency result in experiment [2], in experiment [7], in experiment [8], in experiment [12], in experiment [3] and in [13] was “inactive” each time. Also, the Potency result in experiment [14] was “inactive”. In addition, the caspase-3 activation is -0.308% in [9], -0.12% in experiment [10] and 2.36% in experiment [11]. The max response in experiment [15] was -8.1%; in experiment [16], -3%.

On to `Cc1ccc(S(=O)(=O)Oc2ccc(N=Nc3ccc(-c4ccc(N=Nc5c(O)ccc6cc(S(=O)(=O)O)cc(S(=O)(=O)O)c56)c(C)c4)cc3C)cc2)cc1`, for which the Potency in experiment [5] is > 92 µM; in experiment [2], 0.2 µM (active). For the same compound, the Potency result in experiment [7], in [8], in [12], in experiment [4], in [13] and in [14] was “inactive” throughout. The caspase-3 activation is -0.709% in experiment [9], -0.204% in [10] and -1.72% in experiment [11]. In [15], the max response is -11.2%.

In the case of `Cc1cc(Nc2ccc(O)cc2)ccc1N`, the Potency in experiment [5] is > 92 µM; in experiment [6], 87 µM (active); in experiment [3] it was 15.8 µM (active); in experiment [14], 50.1 µM (active). Also, the Potency entry in experiment [7], in [8], in experiment [12], in experiment [4] and in experiment [13] was “inactive” in each case. The caspase-3 activation is 23.2% in [9], 20.7% in [10] and -8.9% in experiment [11]. The max response was -7.64% in experiment [15] and -27% in experiment [16].
